The structures appear in SMILES notation. Inconclusive results are not listed. A number with no mark means an inactive call. The source made the active and inactive calls. Calls follow the shape of the dose curve; as a rule, active = well fitted activation curve with a large enough effect; inconclusive = small, poorly fitted or top-dose-only effect; inactive = no such curve, though single readings can be large or run the other way. Square brackets hold non-standard residues; d marks the D form. Peptide text beside a SMILES is read from it. * marks the point of attachment. ξ: configuration not given here. ξTyr(βOH) = NC(C(=O)O)C(O)c1ccc(O)cc1; AFC = O=c1cc(C(F)(F)F)c2ccc(N*)cc2o1; ξPhe(βξ-Me) = CC(c1ccccc1)C(N)C(=O)O; GABA = NCCCC(=O)O
Potency is read from the fitted curve at half-maximal effect.

Cellular tumor antigen p53 (Homo sapiens), sequence (P04637 whole entry, looked up): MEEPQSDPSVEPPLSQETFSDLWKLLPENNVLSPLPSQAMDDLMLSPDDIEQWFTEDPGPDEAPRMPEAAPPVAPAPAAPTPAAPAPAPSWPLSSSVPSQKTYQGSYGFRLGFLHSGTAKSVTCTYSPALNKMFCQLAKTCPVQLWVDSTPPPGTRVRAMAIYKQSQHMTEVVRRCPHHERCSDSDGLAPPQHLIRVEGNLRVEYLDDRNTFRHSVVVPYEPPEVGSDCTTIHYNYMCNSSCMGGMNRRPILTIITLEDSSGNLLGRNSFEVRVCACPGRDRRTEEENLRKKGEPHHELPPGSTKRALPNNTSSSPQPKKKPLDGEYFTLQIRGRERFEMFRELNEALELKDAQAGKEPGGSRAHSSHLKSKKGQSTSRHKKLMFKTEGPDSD

In the assay the target is Cellular tumor antigen p53 (Homo sapiens) (UniProt P04637). The experiment in a line: Primary qHTS for small molecule compounds that upregulate eGFP-tagged delta133p53alpha (in N-terminal) cells. (AID 2060322). Also: nearly all actives have a fitted effect of over 75% in size.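 As to activation: series mostly up to about 56 µM; 0% = DMSO vehicle and 100% = reference activator.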 The note with it: NCI-H358 eGFP-delta133p53alpha fluorescence, 24 h; activation: hits give high values. In outline:
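NCI-H358 cells pre-induced 24 h with 10 ng/ml doxycycline to express N-terminal eGFP-delta133p53alpha, then dosed 24 h at 37C without doxycycline; fixed, Hoechst-stained, GFP intensity by laser scanning cytometry, normalized to DMSO (0%) and 57.5 uM 5-azacytidine (100%).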
(Quantitative high-throughput screening tests each substance at several concentrations.)
For the compound `CC(O)/C=C/C1(O)C(C)C(O[C@@H]2O[C@H](CO)[C@@H](O)[C@H](O)[C@H]2O)C(O)CC1(C)C` (stereo not given in full), the activation is -10.7%.
Regarding `CC1(C)CCC2(C(=O)OC3OC(COC4OC(CO)C(O)C(O)C4O)C(O)C(O)C3O)CCC3(C)C(=CCC4C5(C)CCC(OC6OCC(O)C(O)C6O)C(C)(C)C5CCC43C)C2C1O` (stereo not given), the activation is -11.5%.
Regarding `CC(=O)N[C@@H](Cc1c[nH]c2ccccc12)C(=O)N[C@@H](CCC(=O)O)C(=O)N[C@@H](Cc1cnc[nH]1)C(=O)N[C@@H](CC(=O)O)C(=O)Nc1ccc2c(C(F)(F)F)cc(=O)oc2c1` (Ac-WEHD-{AFC}), the activation was -4.33%.
In the case of `CC(=O)OC[C@]12[C@H](OC(C)=O)C(=O)[C@@H]3[C@@H](OC(C)=O)[C@@]14O[C@@]3(C)COC(=O)c1cccnc1[C@@H](C)[C@H](C)C(=O)O[C@@H]([C@H](OC(C)=O)[C@@H]2OC(C)=O)[C@]4(C)O`, the activation was -13.7%.
As for `O=C(/C=C/c1ccc(O)cc1)OC[C@H]1O[C@@H](O/C(=C\c2ccccc2)C(=O)O)[C@H](O)[C@@H](O)[C@@H]1O`, the activation is -2.29%.
Take `CC1NC(=O)CCCNC(=O)C(Cc2c[nH]c3ccccc23)NC(=O)C(C)NC(=O)C(C(C)C)NC(=O)C(C(C)c2ccccc2)NC(=O)C(C(C)C)NC1=O` (stereo not drawn) (cyclo([GABA]AV[ξPhe(βξ-Me)]VAW); configuration not given here): the activation was 6.11%.
On to `O=S(=O)(N[C@H]1CCCC[C@@H]1N1CCOCC1)c1ccc(Cl)cc1`, for which the activation was -16.3%.
Take `O=C(Nc1nc2cc(C(F)(F)F)cc(NC3CC3)n2n1)c1cccnc1`: the Potency is 4.78 µM (active).
As to `CCOC(=O)N1CCC(N2CCC[C@@H](NC(=O)c3ccccc3C)C2)CC1`, the activation was -2.86%.
`C=C1CCC[C@]2(C)CC[C@@H](C(=C)C(=O)O)[C@H](O)[C@@H]12`: the activation is -7.63%.
Consider `C=C(C(=O)O)C1CC(O)C2(C)CCCC(C)(O)C2C1` (stereo not given), for which the activation was 1.53%.
`CC(C)C1NC(=O)C(CC2(O)c3ccccc3N3C(=O)C(Cc4ccccc4)NC32)NC1=O` (stereo not given): the activation was -9.82%.
Take `CC(C)c1cc2c(c(O)c1O[C@@H]1O[C@H](CO)[C@@H](O)[C@H](O)[C@H]1O)CC1(O)CCC(O)C(C)(C)C1CC2` (stereo not given in full): the activation is -22.1%.
With `COc1cccc(OC)c1-c1ccc(C[C@H](NC(=O)c2c(Cl)cccc2Cl)C(=O)O)cc1`, the activation is 1.67%.
`CC1=C2C3OC(=O)C(C)C3(O)CCC2(C)CCC1=O` (stereo not given): the activation was -20.5%.
Take `C[C@@H]1O[C@@H](O[C@H]2[C@H](O)[C@@H](O[C@@H]3O[C@H](CO)[C@H](O)[C@H](O)[C@H]3O)[C@H](O[C@H]3CC[C@@]4(C)C(CC[C@]5(C)C4CC=C4[C@@H]6CC(C)(C)CC[C@]6(C(=O)O[C@@H]6O[C@H](CO)[C@@H](O)[C@H](O)[C@H]6O)CC[C@]45C)C3(C)C)O[C@@H]2C(=O)O)[C@H](O)[C@H](O)[C@H]1O` (stereo not given in full): the activation is 5.34%.
For `C=C1CC[C@@H]2[C@](C)(CO)[C@H](O)CC[C@@]2(C)[C@@H]1C/C=C1/C(=O)OCC1O` (stereo not given in full), the Potency is 23.9 µM (active).
In the case of `C=C1C(OC(C)=O)CCC2(C)CCC(C(C)(C)O)CC12` (stereo not given), the activation is -3.05%.
Regarding `CC1CCC2(C)CCC3(C)C(=CCC4C5(C)CCC(O)C(C)(C(=O)O)C5CCC43C)C2C1C` (stereo not given), the activation was 19.6%.
Same read-out and setting: the result for `C=C1CC/C=C(/CO)C(=O)C[C@@H]2[C@@H]1C[C@@]2(C)COC(C)=O` reads 11.5%; that for `C=C(C(=O)O)C1CCC(C)C2CCC(=O)OC2(C)C1` (stereo not given), 18.8%.
On to `COC(=O)c1cc(OC)cc(OC)c1C(=O)c1c(OC)cc2c(c1O)C1CCCC(C)(O2)O1` (stereo not given), for which the activation is 14.5%.
As to `CC1=C2C(=O)C=C(CO[C@@H]3O[C@H](CO)[C@@H](O)[C@H](O)[C@H]3O)[C@@H]2[C@H]2OC(=O)[C@H](C)[C@@H]2CC1`, the activation is -19.6%.
In the case of `O=C(O)CCCCCC[C@H]1C(=O)NC(=O)N1CC[C@@H](O)C1CCCCC1`, the activation was -1.67%.
As to `C[C@@H]1O[C@@H](O[C@H]2[C@H](OC(=O)[C@]34CCC(C)(C)C[C@H]3C3=CCC5[C@@]6(C)CC[C@H](O[C@@H]7O[C@H](CO[C@@H]8OC[C@H](O)[C@H](O)[C@H]8O[C@@H]8OC[C@@H](O)[C@H](O)[C@H]8O)[C@@H](O)[C@H](O)[C@H]7O)C(C)(C)C6CC[C@@]5(C)[C@]3(C)C[C@H]4O)O[C@H](CO)[C@@H](O)[C@@H]2O)[C@H](O[C@@H]2O[C@H](CO)[C@@H](O)[C@H](O)[C@H]2O)[C@H](O)[C@H]1O[C@@H]1OC[C@@H](O)[C@H](O[C@@H]2OC[C@@H](O)[C@H](O)[C@H]2O)[C@H]1O` (stereo not given in full), the activation is -9.92%.
For `CC1=CC(=O)OC(C)(CC(C)(O)C(=O)O)C1` (stereo not given), the activation was -15.3%.
With `C[C@H](O)C(O)(C(=O)OCc1ccccc1NC(=O)CCC(N)C(=O)O)[C@H](C)O` (stereo not given in full), the activation was -24.4%.
The same measure, in the same setting: the result for `C=C(C)C1CC2(CO)C(=CC1=O)CCC(O)C2C` (stereo not given) reads -4.58%; that for `OC[C@@]1(O)CO[C@@H](OC[C@H]2O[C@@H](OCc3ccccc3)[C@H](O)[C@@H](O)[C@@H]2O)[C@@H]1O`, -13.7%.
In the case of `COc1cc(/C=C/C(=O)OC2CC(C)=C(C(=O)O)/C2=C/CO[C@@H]2O[C@H](CO)[C@@H](O)[C@H](O)[C@H]2O)ccc1O` (stereo not given in full), the activation is -8.93%.
On the same count and under the same terms, the result for `CC1(C)CC[C@]2(C(=O)O[C@@H]3O[C@H](CO)[C@@H](O)[C@H](O)[C@H]3O)CC[C@]3(C)C(=CCC4[C@@]5(C)C[C@@H](O)[C@H](O)[C@@](C)(CO)C5[C@H](O)C[C@]43C)C2C1` (stereo not given in full) reads 3.82%.
With `C=C1C(=O)O[C@@H]2/C=C(/C)CC3C=C(C[C@H](OC(=O)/C(C)=C\C)[C@@H]12)C(=O)O3` (stereo not given in full), the Potency was 11.7 µM (active).
In the case of `CC1=C[C@H]2[C@@H](CC1=O)[C@H](C)C[C@H](O)[C@H]2C(C)C`, the activation is 10.7%.
For `CC(=O)[C@@H]1C[C@H](C(C)(C)O[C@@H]2O[C@H](CO)[C@@H](O)[C@H](O)[C@H]2O)CC[C@@]2(CO)OC(=O)C[C@@H]12`, the activation is -6.11%.
As to `CC(=O)O[C@@H]1[C@@H](CO)O[C@@](CO)(O[C@H]2O[C@H](COC(=O)/C=C/c3ccccc3)[C@@H](O)[C@H](O)[C@H]2O)[C@H]1O`, the activation is 2.29%.
As to `COC(=O)c1cc(OC)cc(OC)c1C(=O)c1c(OC)cc2c(c1O)C1CCC(O)C(C)(O2)O1` (stereo not given), the activation is 25.2%.
In the case of `CC(C)C1NC(=O)CNC(=O)C2CCCN2C(=O)C(Cc2c[nH]c3ccccc23)NC(=O)CNC(=O)C(C(O)c2ccc(O)cc2)NC(=O)CNC1=O` (stereo not given) (cyclo(G[ξTyr(βOH)]GWPGV); configuration not given here), the activation is -9.92%.
With `O=c1c2ccccc2nc2n1CCC2O` (stereo not given), the activation was -3.82%.
Same read-out and setting: the result for `COC(=O)C1=COC(OC2OC(CO)C(O)C(O)C2O)C2C1C=CC2(O)CO` (stereo not given) reads -3.57%.
For `O=S(=O)(Nc1ccc(C(O)(C(F)(F)F)C(F)(F)F)cc1)c1cccs1`, the activation is -12.3%.

For the origin of these results see PubChem BioAssay (NCATS).
